Screening results: PubChem BioAssay, National Center for Advancing Translational Sciences (NCATS)
Nrf2 block – Nrf2 qHTS screen for inhibitors; A549 ARE-Fluc reporter, luciferase luminescence, 18-24 h; Potency, µM (doses to about 46 µM), without a hit: top-dose activity change, negative = inhibition, usual class: inhibitors; 360,000 tested, 2.1% active; AID 504444, 2011; also: % is scaled to controls: 0 for no effect and ±100 for the full control effect; nearly all actives have a fitted effect of over 60% in size
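Concentration-response testing used A549 ARE_Fluc cells at 5000 cells/well. Following an 18-24 h compound incubation, viability was read by fluorescence (Ex 405/Em 525) and luciferase output by luminescence.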
A549 tox-1 – Nrf2 qHTS screen for inhibitors: counterscreen for cytotoxicity; Potency, µM (top dose mostly 46 µM), inactives show top-dose activity change, negative = cytotoxicity, actives largely listed as inhibitors; AID 504648, 2011; A549 ARE-Fluc cells, CellTiter-Fluor viability, 18-24 h; 390,000 tested, 0.16% active; also: % is scaled to controls: 0 for no effect and ±100 for the full control effect
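A549 ARE-Fluc cells in 5% FBS OPTI-MEM, 5000 cells/well, rested 2 h then exposed to compounds in concentration-response for 18-24 h at 37 °C. Viability by CellTiter-Fluor fluorescence (Ex 405/Em 525) after 30 min; luciferase luminescence (BugLite, 15 min, RT) read afterwards.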
TrxR1 substrate – qHTS Assay for Substrates of Mammalian Selenoprotein Thioredoxin Reductase 1 (TrxR1): qHTS. purified TrxR1 substrate turnover, NADPH consumption readout. 390,000 tested, 0.01% active. Potency, µM (doses to about 114 µM), inactives show at the highest dose activity change, negative = substrate turnover; also: % is scaled to controls: 0 for no effect and ±100 for the full control effect; nearly all actives have a fitted effect of over 50% in size
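Rat TrxR1, dispensed at 90 nM, was prereduced with 400 uM NADPH (final) for 5 min at ~22 deg C, then incubated with compound 15 min before 400 uM selenite. A first-read NADPH fluorescence drop versus no-compound background flagged substrates.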
Mito fusion act – qHTS Assay for Small Molecule Inhibitors of Mitochondrial Division or Activators of Mitochondrial Fusion | Potency, µM (highest dose often 46.1 µM), for inactives: top-dose growth rescue (activation), hits mostly activators | 320,000 tested, 0.23% active | S. cerevisiae fusion-defective mutant growth rescue, CellTiterGlo 48 h; also: % of control where 0% means no effect; nearly all actives have a fitted effect of over 45% in size
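Compounds are tested for their ability to restore growth of mitochondrial fusion-defective yeast strains at non-permissive 37C in YPEG medium over 48 hours. Viability is quantified by luciferase luminescence.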
IDH1 R132H inh – qHTS for Inhibitors of mutant isocitrate dehydrogenase 1 (IDH1): qHTS; Potency, µM (doses to about 76.6 µM), without a hit: top-dose activity change, negative = inhibition, actives largely listed as inhibitors; AID 602179, 2012; IDH1-R132H enzyme, NADPH consumption, diaphorase/resazurin fluorescence; Isocitrate dehydrogenase [NADP] cytoplasmic (Homo sapiens), O75874; 390,000 tested, 0.093% active; also: % is scaled to controls: 0 for no effect and ±100 for the full control effect; nearly all actives have a fitted effect of over 65% in size
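IDH1-R132H (0.5 ug/mL) preincubated 30 min with compound, then NADPH (0.016 mM) and alpha-KG (2 mM) added; 80 min at RT, pH 7.5. Remaining NADPH coupled via diaphorase/resazurin to fluorescence (540/590 nm); concentration-response curves normalized to no-enzyme control.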
TrxR1 inh – qHTS Assay for Inhibitors of Mammalian Selenoprotein Thioredoxin Reductase 1 (TrxR1): qHTS; Thioredoxin reductase 1, cytoplasmic (Rattus norvegicus), O89049; recombinant rTrxR1, NADPH fluorescence consumption, selenite substrate; Potency, µM (series often up to 114 µM), for the others: at the top dose activity change, negative = inhibition, hits mostly inhibitors; 390,000 tested, 1% active; AID 588453, 2011; also: % is scaled to controls: 0 for no effect and ±100 for the full control effect; nearly all actives have a fitted effect of over 65% in size
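Rat TrxR1 (90 nM in the dispensed reagent) was pre-reduced with 400 uM NADPH for 5 min at room temperature, then incubated with compound for 15 min. After 400 uM selenite was added, NADPH fluorescence (Ex 340/Em 450 nm) was followed for 8 min.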
FLuc counter 3 – Nrf2 qHTS screen for inhibitors: Purified Fluc Biochemical Counterscreen for Hit Validation; purified firefly luciferase, luminescence inhibition; 1,400 tested, 4% active; AID 720522, 2013; Potency, µM (top dose mostly 57.5 µM), for the others: at the top dose activity change, negative = inhibition, most hits filed as inhibitors; shares compounds with Nrf2 block; also: % is scaled to controls: 0 for no effect and ±100 for the full control effect; nearly all actives have a fitted effect of over 65% in size
Target sequence (P08659 whole entry, looked up): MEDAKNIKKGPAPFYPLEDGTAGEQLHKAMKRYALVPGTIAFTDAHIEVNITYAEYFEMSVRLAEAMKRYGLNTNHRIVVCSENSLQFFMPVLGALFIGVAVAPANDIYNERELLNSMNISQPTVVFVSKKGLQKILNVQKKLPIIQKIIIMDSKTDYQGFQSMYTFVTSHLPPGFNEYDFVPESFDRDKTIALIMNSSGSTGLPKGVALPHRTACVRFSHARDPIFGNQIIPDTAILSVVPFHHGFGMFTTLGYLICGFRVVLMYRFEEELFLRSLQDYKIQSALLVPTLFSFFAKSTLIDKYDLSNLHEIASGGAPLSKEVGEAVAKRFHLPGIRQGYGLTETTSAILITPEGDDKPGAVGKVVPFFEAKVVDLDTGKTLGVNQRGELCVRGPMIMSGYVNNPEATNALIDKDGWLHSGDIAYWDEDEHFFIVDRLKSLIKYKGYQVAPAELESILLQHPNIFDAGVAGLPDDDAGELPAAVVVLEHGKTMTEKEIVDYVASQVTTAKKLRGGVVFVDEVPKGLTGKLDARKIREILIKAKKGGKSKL
A549 tox-2 – Nrf2 qHTS screen for inhibitors: A549 ARE-Fluc Cytotoxicity Counterscreen for Hit Validation; shares compounds with Nrf2 block; 1,400 tested, 2% active; A549 ARE-Fluc cells, cytotoxicity counterscreen; Potency, µM (titrated, usually from 46.1 µM), inactives show top-dose activity change, negative = cytotoxicity, usual class: inhibitors;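 also: cells exposed to compounds for 18 to 24 hours; % is scaled to controls: 0 for no effect and ±100 for the full control effect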
Nrf2 ARE inh – Nrf2 qHTS screen for inhibitors: Nrf2 A549 ARE-Fluc Confirmation Assay for Hit Validation; shares compounds with Nrf2 block; A549 ARE-firefly luciferase reporter, luminescence; Potency, µM (series often up to 46.1 µM), without a hit: top-dose activity change, negative = inhibition, usual class: inhibitors; 1,400 tested, 74% active; AID 720524, 2013; also: % is scaled to controls: 0 for no effect and ±100 for the full control effect; nearly all actives have a fitted effect of over 65% in size
Starred values were filed as active, the others as inactive; ? = inconclusive; nt = no result shown; [ ] = dose if it differs, or a comment. Rows were chosen to be rich in hits. Some 3.1% of all compounds tested hit in one or more screens of this group. Calls follow the shape of the dose curve; as a rule, active = well fitted curve in the direction sought with a large enough effect; inconclusive = small, poorly fitted or top-dose-only effect, or another doubt; inactive = no such curve, though single readings can be large; an effect the other way counts as inactive or inconclusive. Potency is read from the fitted curve at half-maximal effect.

SMILES	Nrf2 block	A549 tox-1	TrxR1 substrate	Mito fusion act	IDH1 R132H inh	TrxR1 inh	FLuc counter 3	A549 tox-2	Nrf2 ARE inh
COc1ccc([C@H]2CC(=O)C=C(c3ccnc4ccc(Cl)cc34)C2)cc1	7.3µM*	-21%	-8%	?	-4%	0%	2%	-16%	8.2µM*
CCc1ccccc1NC(=O)C1(S(=O)(=O)c2ccc(Cl)cc2)CC1	-10%	3%	-2%	nt	-4%	18%	nt	nt	nt
COC(=O)c1sccc1S(=O)(=O)N1CCN(c2ccc(C)cc2C)CC1	-7%	1%	2%[57.1 µM]	nt	19%	16%[57.1 µM]	nt	nt	nt
O=C(Nc1ccccc1Cl)N1CCCN(c2nc(-c3ccccc3)ns2)CC1	?	-16%	2%	8%	5%	13%	nt	nt	nt
O=C(CSc1c2c(nc3ccc(Cl)cc13)CCCC2)N1CCN(c2ccc(Cl)cc2)CC1	2.9µM*	?	1%	nt	16%	11%	-1%	?	21µM*
O=C(N/N=C\c1ccc(Cl)cc1)C1=NOC2COC3(CCN(c4ccc([N+](=O)[O-])cc4)CC3)OCC12 (stereo unspecified)	2.6µM*	?	-16%	-7%	-8%	-7%	-1%	-12%	nt
COc1cc(C2CC(=O)c3c([nH]c(C(=O)OC4CCCCC4)c3C)C2)cc(OC)c1OC (stereo unspecified)	nt	?	2%[57.1 µM]	-1%	14%	10%[57.1 µM]	nt	nt	nt
Cc1ccc(C)c(NC(=O)CSc2c(C)cnc3c2c(=O)n(C)c(=O)n3C)c1	nt	-6%	5%[57.1 µM]	nt	-12%	14%[57.1 µM]	nt	nt	nt
Cn1c(=O)n(C)c2cc([N+](=O)[O-])c(N3CCN(C(=O)c4ccc(Cl)cc4)CC3)cc21	?	2%	-10%	-3%	3%	-4%	nt	nt	nt
O=C(Nc1ccccc1C(F)(F)F)C1CCN(S(=O)(=O)Cc2ccccc2)CC1	-21%	13%	-1%	nt	-8%	16%	nt	nt	nt
COc1cc(OC)c(/C=C/c2nccc3ccccc23)c(OC)c1	nt	nt	-13%	nt	nt	-1%	7.6µM*	23%	nt
CN(c1ccccc1)S(=O)(=O)c1ccc(NC(=O)c2ccc(F)cc2)cc1	-15%	1%	-7%	nt	-8%	4%	nt	nt	nt
CCOc1ccccc1NC(=O)C1CCN(S(=O)(=O)c2ccc3[nH]c4c(c3c2)CCCCC4)CC1	-23%	-4%	-2%[57.1 µM]	nt	-7%	9%[57.1 µM]	nt	nt	nt
CC(=O)c1ccc(OCCCC(=O)Nc2ccc(Cl)c(S(=O)(=O)N3CCOCC3)c2)cc1	5.2µM*	-15%	4%	nt	4%	27%	-13%	-2%	7.3µM*
COc1cccc(CN(C)C(=O)CNC(=O)c2ccc(-c3ccccc3)cc2)c1OC	4.6µM*	-21%	0%	13%	1%	5%	-24%	-11%	nt
O=C(NCc1ccccc1F)C1CCCN(C(=O)N2CCOc3ccccc32)C1 (stereo unspecified)	-12%	7%	-4%	nt	-14%	18%	nt	nt	nt
Cc1cc(=O)[nH]c2nnc(SCc3ccc(F)cc3)n12	nt	-26%	-3%[57.1 µM]	nt	12%	12%[57.1 µM]	nt	nt	nt
CC1(C)CC(N2CCN(c3ccccc3)CC2)=CC(=[N+]2CCCC2)C1	?	-6%	-17%	1%	2%	?	2%	-13%	4.6µM*
Cc1ccc(Cl)cc1N1CCN(C(=O)c2cc3c(=O)[nH]c4ccccc4c3n2C)CC1	4.1µM*	-20%	1%	-1%	-1%	-3%[57.1 µM]	2%	-25%	?
COCCCNc1nc2c(c(=O)n(C)c(=O)n2C)n1Cc1ccccc1	?	8%	-5%	nt	-4%	-1%	nt	nt	nt
COc1cc2nc(CCc3nc4cc(OC)c(OC)cc4[nH]3)[nH]c2cc1OC	nt	nt	2%	nt	nt	18%	nt	nt	nt
O=C(Nc1ccc(S(=O)(=O)N2CCOCC2)cc1)c1ccc(CN2CCc3ccccc3C2)cc1	0.82µM*	?	-3%	8%	-2%	0%	-1%	2%	1.6µM*
Cc1oc(-c2ccccc2F)nc1CSCC(=O)N1CCN(c2ccccc2)CC1	7.3µM*	-22%	5%	nt	6%	16%	2%	-8%	12µM*
CCc1cc2c(=O)n(Cc3ccco3)c(SCC(=O)NCC3CCCO3)nc2s1 (stereo unspecified)	?	-14%	8%[0.0914 µM]	0%	0%	2%[57.1 µM]	nt	nt	nt
CCCCN(C(=O)c1ccc(N2CCCC2=O)cc1)c1c(N)n(Cc2ccccc2)c(=O)[nH]c1=O	5.8µM*	-9%	-5%	-6%	0%	-1%	0%	-10%	3.7µM*
SMILES	Nrf2 block	A549 tox-1	TrxR1 substrate	Mito fusion act	IDH1 R132H inh	TrxR1 inh	FLuc counter 3	A549 tox-2	Nrf2 ARE inh
Cc1cccn2c(=O)cc(CSc3nnc(NC(=O)c4ccc(F)cc4)s3)nc12	nt	-3%	4%[57.1 µM]	nt	5%	15%[57.1 µM]	nt	nt	nt
Clc1ccc(/C=C/c2ccnc3ccccc23)c(Cl)c1	nt	nt	-8%	nt	nt	?	?	-6%	?
COc1ccc(-c2nc(C)c(CCNC(=O)c3c(F)cccc3F)s2)cc1	nt	-2%	11%[57.1 µM]	nt	10%	15%[57.1 µM]	nt	nt	nt
O=S(=O)(c1ccc2ccccc2c1)N1CCC(c2nc(-c3ccncc3)no2)CC1	4.1µM*	-26%	2%	7%	0%	7%	3%	-6%	?
C[C@]12C=CC(=O)C=C1CC[C@@H]1C2C(O)C[C@@]2(C)C1CC[C@]2(O)C(=O)COC(=O)CCC(=O)NC(CC(=O)O)C(=O)O (stereo partly specified)	0.1µM*	0%	-4%	4%	-2%	2%	4%	-11%	0.26µM*
Cc1nc(N2CCOCC2)c2c(C(=O)N(C)c3ccccc3)c(C)oc2n1	10%	-1%	-2%	nt	-16%	19%	nt	nt	nt
